In PubChem BioAssay (EPA / NIEHS):
Calls of active or inactive are those of the source. The calls were made as follows: active = hit-call score of the fitted dose curve at least 0.9, where 1 is the maximum; inactive = score below 0.9.

Experiment: BSK_hDFCGF_Proliferation: Cell Proliferation Assessment in the BioMAP Diversity Plus: hDFCGF Assay (AID 2283059);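 also: curves fitted for both rise and fall of signal versus DMSO baseline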
Conditions: primary human foreskin fibroblasts
Procedure: BSK_hDFCGF is a cell-based, multiplexed-readout assay that uses foreskin fibroblast, a human skin primary cell, with measurements taken at 24 hours after chemical dosing in a 96-well plate.BSK_hDFCGF_Proliferation is an assay component measured in the BSK_hDFCGF assay. It measures […] related to cell proliferation using Sulforhodamine staining technology.Data from the assay component BSK_hDFCGF_Proliferation was analyzed into 1 assay endpoint. This assay endpoint, BSK_hDFCGF_Proliferation, was analyzed with bidirectional fitting relative to DMSO as the negative control and baseline of activity. Using a type of viability reporter, measures of total protein for gain or loss-of-signal activity can be used to understand the viability at the cellular-level. Furthermore, this assay endpoint can be referred to as a secondary readout, because this assay has produced multiple assay endpoints where this one serves a viability function. To generalize the intended target to other relatable targets, this assay endpoint is annotated to the cell cycle intended target family, where the subfamily is proliferation.
The levels of cell surface (or secreted, indicated by the prefix "s") biomarker endpoints were measured by ELISA. Overt cytotoxicity to cells in confluent adherent cultures (all systems other than the BT system) was assessed by measuring total protein levels using sulforhodamine B (SRB) staining in parallel cultures at the time of biomarker measurements, indicated as SRB endpoints. For proliferation assays for adherent cell types, individual cell types are cultured at sub-confluence and relative cell numbers quantified by SRB staining at time points optimized for each system (48 h: 3C and CASM3C systems; 72 h: BT and HDF3CGF systems; 96 h: SAg system). SRB was performed by staining cells with 0.1% SRB after fixation with 10% TCA and reading wells at 560 nm.Viability and proliferation of PBMC (T cells) was quantified by Alamar Blue reduction for the SAg and BT systems. For PBMC viability (referred to as PBMC Cytotoxicity within the assay endpoint names), cells were plated (75,000/well in a 96-well plate) and then chemical samples added for 1 h before addition of activators, SEB and TSST-1 (20 ng/mL final concentration each). Cells were incubated for 90 h. Then, Alamar Blue (20 uL/well) (Invitrogen, Cat DAL1100) was added for 6 h, and the plates were read with a fluorescence microplate reader at 546/580 nm (excitation/emission). For PBMC proliferation, cells were plated and activated as above but incubated for only 16 h prior to addition of Alamar Blue. Plates were read after 6 h.
In the case of N[C@@H](Cc1c[nH]c2ccccc12)C(=O)O, the outcome is reported as “inactive”.
In the case of COc1ccc(C(=O)Nc2nc3ccccc3c(NCc3ccccc3)c2C#N)cc1, the AC50 is reported as 5.53 µM (active).
For C=CCCCCCCCCCCCC, the outcome was “inactive”.
In the case of CCCCOC(=O)CCCCC(=O)OCCCC, the outcome is reported as “inactive”.
With CCCCC(CC)CO (stereo not given) the outcome was “inactive”.
With CC(=O)O the AC50 was 31.2 µM (active).
For Cc1cc(SC2=C(O)C[C@@](CCc3ccc(N)cc3)(C(C)C)OC2=O)c(C(C)(C)C)cc1CO, the outcome was “inactive”.
In the case of OCC(CO)n1cnc(-c2ccc(F)cc2)c1-c1ccnc(Oc2ccccc2)n1, the outcome is reported as “inactive”.
In the case of O=NO, the outcome is reported as “inactive”.
With O=C(O)CN(CC(=O)O)CC(=O)O the outcome was “inactive”.
In the case of C=CCc1ccc(OC)c(OC)c1, the outcome is reported as “inactive”.
For Nc1nc(=S)c2[nH]cnc2[nH]1, the AC50 was 14 µM (active).
In the case of Cc1ccc(C(C)(C)C)c(O)c1, the outcome is reported as “inactive”.
For CC(C)OC(=O)C(C)(C)Oc1ccc(C(=O)c2ccc(Cl)cc2)cc1, the AC50 was 26.4 µM (active).
For O=C(O)c1cccnc1, the outcome was “inactive”.
For CS(=O)(=O)c1ccc([C@@H](C[C@H]2CCC(=O)C2)C(=O)Nc2cnccn2)cc1Cl, the outcome was “inactive”.
With CC(C)(O)c1ccc(CNC(=O)c2cccnc2Oc2ccc(F)cc2)cc1 the outcome was “inactive”.
In the case of CCCCCCCCCC[N+](C)(C)[O-], the outcome is reported as “inactive”.
In the case of CC(N)=O, the outcome is reported as “inactive”.
For CCCCC(CC)COP(=O)(OCC(CC)CCCC)OCC(CC)CCCC (stereo not given), the AC50 was 7.49 µM (active).
For Cc1c(C)c2c(c(C)c1O)CCC(C)(COc1ccc(CC3SC(=O)NC3=O)cc1)O2 (stereo not given), the AC50 was 6.8 µM (active).
With CCCC(=O)O the outcome was “inactive”.
In the case of CC1=C(C)S(=O)(=O)CCS1(=O)=O, the outcome is reported as “inactive”.
For C/C=C/c1ccc(OC)cc1, the outcome was “inactive”.
In the case of C/C=C/C=C/C(=O)O, the outcome is reported as “inactive”.
With CC(=O)OCC(COC(C)=O)OC(C)=O the outcome was “inactive”.
For Cn1cnc2c1c(=O)[nH]c(=O)n2C, the outcome was “inactive”.
For S=c1[nH]c2ccccc2s1, the outcome was “inactive”.
In the case of NC=O, the AC50 is reported as 19.2 µM (active).
In the case of CSc1ccc(Oc2ccc(S(N)(=O)=O)cc2CN(C)C)cc1C, the AC50 is reported as 20 µM (active).
In the case of CN(C)CCCN(C)CCCN(C)C, the outcome is reported as “inactive”.
With Oc1ccc(O)cc1 the AC50 was 0.465 µM (active).
With OCC(O)CO the outcome was “inactive”.
For CCCCCCCCCCCCCCCCO, the AC50 was 6.73 µM (active).
For O=C1CCCCC1, the outcome was “inactive”.
With CC(C)COC(=O)CCCCC(=O)OCC(C)C the outcome was “inactive”.
In the case of CCCCCCCCCCCCCCOS(=O)(=O)O, the AC50 is reported as 5.36 µM (active).
For O=C(Oc1ccccc1)c1cccc(C(=O)Oc2ccccc2)c1, the outcome was “inactive”.
For CC(=O)S[C@H](C(=O)N[C@H]1Cc2ccccc2[C@H]2CCC[C@@H](C(=O)O)N2C1=O)C(C)C, the outcome was “inactive”.
In the case of O=C1OC(c2ccc(O)cc2)(c2ccc(O)cc2)c2ccccc21, the AC50 is reported as 28 µM (active).
